Bioassay records deposited in PubChem by several laboratories.
The list is not random: actives were taken first. Their share in the collection is about 12%.
WT yeast gro inh: growth inhibition of WT strain, primary screen, mitochondrial fusion inhibitor project, WT and mutant strains, chemical genetic; inhibition, % at 10 µM; mitochondrial fusion phenotypic screen; hit rate 2.1% among 190,000; AID 1362, 2008; in the data active = inhibition above about 58%; tested in S. cerevisiae
L major viab: Leishmania major promastigote growth inhibition, primary screen; inhibition, % at 10 µM; hit rate 9% among 200,000; Leishmania major promastigotes, resazurin fluorescence viability; AID 1063, 2008; in the data active = inhibition above about 50%;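 also: promastigotes grown with compound for 44 hours at 28 °C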
Arbovirus inh: antivirals against arbovirus infection, primary screen, cell-based, full library, 10K replicate subset | inhibition, % at 10 µM | hit rate 0.37% among 200,000 | arbovirus infection cell-based antiviral screen | AID 1251, 2008; in the data active = inhibition above about 30%
CHOP inh: inhibitors of CHOP promoter induction, primary screen, cell-based, unfolded protein response, luciferase reporter. CHO-K1 CHOP-promoter luciferase, tunicamycin-induced, 15-18 h. inhibition, % at 10 µM. hit rate 3.8% among 220,000;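 active = compounds that reduced the stress-induced luciferase reporter signal by more than about 70% of percent inhibition, limit read from the data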;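 also: 0% = tunicamycin plus vehicle and 100% = wells without tunicamycin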
Starred values were filed as active, the others as inactive; . = not tested or not shown.

SMILES | WT yeast gro inh | L major viab | Arbovirus inh | CHOP inh
Cc1onc(-c2ccccc2Cl)c1C(=O)NC(=S)Nc1ccc(C(C)C)cc1 | . | . | . | -0.6
CC1CCc2c(sc(NC(=O)CSc3nnc(-c4ccccc4)o3)c2C#N)C1 (centres undefined) | 21.3 | 9.9 | 19.6 | 73.8*
O=C(Nc1cccc(Cl)c1)N(Cc1nc2ccccc2c(=O)[nH]1)C1CCCC1 | 3.0 | 2.0 | 2.7 | 65.9
c1ccc2sc(NN=C3CCCCCC3)nc2c1 | 43.6 | 62.7* | 5.2 | 39.7
COc1ccccc1OCCCCNC(C)(C)C | 34.3 | 5.5 | -1.7 | -6.4
Cc1noc(C)c1COC(=O)c1ccc(S(=O)(=O)N2CCCCC2)cc1 | 8.2 | -3.7 | 4.4 | 9.5
O=C(NCCc1ccccc1)c1c(F)c(F)c(F)c(F)c1F | 3.3 | -5.9 | -6.5 | 2.9
COc1ccc(Nc2nnc(-c3ccc(N4CCOCC4)c([N+](=O)[O-])c3)c3ccccc23)cc1 | . | 56.9* | -18.4 | 56.2
CN(C)C(CNC(=O)c1cccnc1Sc1ccccc1)c1ccco1 (centres undefined) | -10.8 | 0.1 | -1.4 | -17.7
Cc1ccc(NC(=O)N2N=C(c3ccc(F)cc3)CC2c2ccc(F)cc2)cc1 (centres undefined) | 77.4* | 14.9 | 14.9 | -12.5
CCCOP(=O)(OCCC)C(Nc1ccc(C(C)C)cc1)c1ccc([N+](=O)[O-])cc1 (centres undefined) | 73.7* | 34.5 | -25.3 | 19.1
CCn1c(SCC(=O)N2c3ccccc3CC2C)nnc1-c1ccco1 (centres undefined) | . | 0.4 | . | .
Cc1cccc(Oc2cnn(C(C)(C)C)c(=O)c2Cl)c1 | 15.4 | -2.9 | 8.5 | 71.2*
O=C(CSc1nnc(CNC(=O)c2cccs2)o1)NCC1CCCO1 (centres undefined) | 3.2 | -3.0 | 6.4 | -5.1
COc1ccc(N=Nc2cnc(C)nc2-c2ccccc2)cc1 | 23.0 | 3.7 | -9.1 | 72.7*
COc1ccc(-c2csc(NC(=O)c3ccc(S(=O)(=O)N4CCc5ccccc5C4)cc3)n2)c(OC)c1 | -13.8 | 90.5* | 18.2 | 25.6
Cn1c(=O)c2c(nc(SCCCO)n2Cc2ccccc2Cl)n(C)c1=O | 9.3 | 3.0 | -1.2 | 15.4
O=C(COc1ncnc2ccccc12)Nc1ccc(Cl)c([N+](=O)[O-])c1 | -7.4 | 72.1* | 0.6 | 31.4
CC(=O)N1N=C(c2ccc(C)c([N+](=O)[O-])c2)OC1(C)C | . | . | . | 16.2
Cc1ccc(-c2c[n+](CC(=O)N3c4ccccc4Sc4ccccc43)c3n2CCC3)cc1 | 1.6 | 96.0* | -13.1 | 22.5
Cc1ccc(SCc2cc(=O)n3ccsc3n2)c(C)c1 | -5.4 | -7.0 | -6.7 | -3.7
c1ccc(-c2nnc(-c3ccccn3)nc2NC2CCCCC2)cc1 | 63.2* | 100.3* | -37.2 | .
Cc1cccc2cc(CNC3CCCC3)c(Cl)nc12 | -3.7 | -1.2 | 2.1 | 23.4
CC1(C)CC(=O)C(C=NCC2CCN(C(=S)Nc3cccc(Cl)c3)CC2)=C(O)C1 | 2.8 | -1.9 | 6.2 | 20.9
CCCn1c(C)cc(C(=O)COc2ccc(S(=O)(=O)N(CC)CC)cc2[N+](=O)[O-])c1C | -30.4 | 83.5* | -4.8 | 10.4
SMILES | WT yeast gro inh | L major viab | Arbovirus inh | CHOP inh
CCc1nc2c(cnn2-c2ccc(F)cc2)c(=O)n1-c1ccc(N2CCC(C)CC2)cc1 | 34.5 | 38.2 | 6.3 | 78.9*
CCOC(=O)NC(NC(=O)OCC)C(=O)c1ccc(F)cc1 | -17.8 | -6.1 | 2.9 | 12.6
CCn1c2c(c3cc(Cl)ccc31)CCCC2=O | 4.3 | -3.8 | -3.2 | 75.5*
CC1Cc2ccccc2N1C(=O)CCS(=O)(=O)c1cccs1 (centres undefined) | -5.7 | -1.8 | 1.0 | -6.8
COc1ccc2cc3c(N)nn(C(=O)Cc4ccccc4OC)c3nc2c1 | 8.8 | -4.6 | -6.2 | 81.0*
CCOC(=O)c1ccccc1Oc1c(F)c(F)nc(NCCO)c1F | 12.3 | 81.7* | 0.5 | 15.5
COc1ccc(N2CCN(C(=O)CCc3ccc(S(=O)(=O)NC(C)(C)C)cc3)CC2)cc1 | . | . | . | -7.3
COCc1[nH]nc2c1C(c1ccc(OC)c(OC)c1)C(C#N)=C(N)O2 (centres undefined) | -5.2 | 4.0 | 5.1 | -11.7
Cc1cc(SCC(=O)OC/C(O)=C(\C#N)c2nc3ccccc3[nH]2)c(C)cc1Br | 8.8 | 34.7 | -29.9 | 70.5*
Cc1ccccc1OCC(=O)N/N=C/c1cc2ccccc2nc1Cl | 17.0 | -3.0 | 6.0 | 31.6
COc1ccc(C2C=C(C34CC5CC(CC(C5)C3)C4)NC(=S)N2)cc1 (centres undefined) | 69.8* | 16.2 | 20.5 | 5.4
Cc1ccccc1NCc1ccccc1O | -4.0 | -0.7 | 7.0 | 32.6
O=C1C2CC(O)CN2C(=O)N1c1ccccc1 (centres undefined) | -2.2 | -3.4 | 1.4 | -2.4
O=c1[nH]c(/C=C\c2cccs2)nc(O)c1[N+](=O)[O-] | -11.5 | -9.2 | 1.3 | 5.6
CC(C)(C)NC(=O)NC(=O)COC(=O)CCC1CCCC1 | . | . | . | 76.7*
COc1ccc(NC(=O)c2cnc(C)cn2)c2ncccc12 | -57.9 | 85.8* | -6.7 | .
CC(C)c1nc(N2CCN(C(=O)c3ccccc3)CC2)c(C#N)c2c1COC(C)(C)C2 | 25.2 | 74.2* | -31.6 | 91.0*
COc1ccccc1CN1CN(S(=O)(=O)c2ccccc2)c2nc3ccccc3nc21 | . | . | . | 13.7
COc1ccc(C(=O)Nc2ccc(C3CC3(Cl)Cl)cc2)cc1 (centres undefined) | -1.2 | -3.7 | 1.6 | 6.7
OCCNc1nc(Cl)nc(NCc2ccco2)n1 | -6.1 | -8.1 | 10.4 | 17.2
Cc1cc(N=Cc2c(O)ccc3ccccc23)no1 | 0.0 | -3.7 | 3.0 | -8.9
CSc1ccc(/C=C(\C#N)C(=O)NC2CCCCC2C)cc1 (centres undefined) | -1.3 | 55.3* | 1.4 | 22.4
COc1ccc(-n2c(=O)c3c4c(sc3n3c(=S)[nH]nc23)COC(C(C)C)C4)cc1 (centres undefined) | . | . | . | 30.9
CCOC(=O)C1CCN(c2nc3cc(OC)ccc3cc2C#N)CC1 | 18.6 | -1.5 | 6.6 | -4.3
CCCc1cc(=O)[nH]c(SCC(=O)Nc2sc3c(c2C#N)CCC(C)C3)n1 (centres undefined) | 27.1 | -2.4 | 15.1 | 0.8
SMILES | WT yeast gro inh | L major viab | Arbovirus inh | CHOP inh
Cc1sc(NC(=O)Cc2ccc3c(c2)OCO3)nc1-c1ccc2c(c1)CCN2C(=O)c1ccccc1F | 26.3 | 98.9* | -14.7 | 54.6
COc1cccc(-c2nnc(NC(=O)c3ccc(Cl)s3)o2)c1 | 61.8 | 54.8* | -16.7 | -35.1
N#C/C(=C(/O)COC(=O)CSc1ccc(Cl)cc1)c1nc2ccccc2[nH]1 | 10.1 | 5.4 | -30.5 | 81.8*
O=C(C1CCCO1)N1CCN(C(c2ccccc2)c2ccccc2)CC1 (centres undefined) | -3.4 | 96.4* | 0.2 | 16.4
Cc1cc(NC(=O)CSc2nc3ccccc3[nH]2)n(-c2ccccc2)n1 | . | . | . | 14.6
O=C(CN1CCOCC1)N/N=C/c1ccc(-c2cccc(Cl)c2Cl)o1 | . | . | . | 47.1
CCCCNC(=O)C(=O)N/N=C/c1ccc(OCC(=O)Nc2cccc(OC)c2)c(OC)c1 | -17.4 | -10.3 | -5.6 | 99.0*
COc1cc(C(=O)NCCN2C(=O)S/C(=C\c3ccc(F)cc3)C2=O)ccc1OCC(=O)N1CCOCC1 | . | . | . | 8.6
C/C(=N\NC(N)=S)C1(C)CCCCC1 | 4.9 | 24.8 | -12.0 | -21.9
COc1ccc2cc3cc(C(=O)Nc4ccc5c(c4)OCCO5)oc3nc2c1 | -10.7 | 99.7* | 4.5 | -6.4
CCOC(=O)N1CCN(Cc2c(NC(=O)c3ccco3)sc(C)c2C)CC1 | 7.1 | 2.7 | -6.9 | 33.3
Cc1ccc2nc(NC(=O)CCCc3nc4ccccc4s3)sc2c1 | 31.4 | 90.5* | 12.2 | 65.5
